Test results reported in PMC7862700, “An all-to-all approach to the identification of sequence-specific readers for epigenetic DNA modifications on cytosine”.

Key:
Test in all cases: DAPPL (digital affinity profiling via proximity ligation, sequencing); 10 mM Tris-HCl pH 7.5, 50 mM NaCl, 1 mM DTT, 4% glycerol, room temperature, 30 min; GST-TFs on glutathione beads, 16-mer random dsDNA library, 0.1% formaldehyde crosslink after washing; high values mean tight binding
Details in all cases: protein: recombinant; tags: N-terminal GST; dsDNA, one strand shown
[1] = target: T1, GABPA (Homo sapiens, UniProt Q06546 1-454)
T1 sequence: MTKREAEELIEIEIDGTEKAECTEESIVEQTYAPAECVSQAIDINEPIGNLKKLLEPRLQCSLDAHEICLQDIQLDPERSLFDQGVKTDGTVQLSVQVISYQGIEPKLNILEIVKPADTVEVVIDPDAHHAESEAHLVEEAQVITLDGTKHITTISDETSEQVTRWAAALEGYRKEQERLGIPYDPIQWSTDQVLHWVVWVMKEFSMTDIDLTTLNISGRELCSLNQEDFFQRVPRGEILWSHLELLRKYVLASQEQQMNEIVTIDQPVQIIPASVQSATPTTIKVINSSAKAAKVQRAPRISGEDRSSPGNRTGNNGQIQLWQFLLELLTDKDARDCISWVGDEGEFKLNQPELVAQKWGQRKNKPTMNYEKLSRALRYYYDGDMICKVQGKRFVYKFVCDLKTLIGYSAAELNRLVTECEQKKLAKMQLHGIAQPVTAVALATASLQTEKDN
How it was run: (§1)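 Sequencing on an Illumina NextSeq500 followed washing, crosslinking with 0.1% formaldehyde, proximity ligation (BsaI/T4 ligase, 1 h, 37 °C) and PCR amplification of pools that had been incubated for 30 min at room temperature with 200 nmole of a random double-stranded 16-mer DNA library in Tris/NaCl/DTT/glycerol buffer. Each pool held DNA-barcoded human transcription factors, expressed in yeast as GST fusions and captured on glutathione beads, plus a tag-only sample. Binding signal is a hexamer's read frequency for a factor divided by its frequency in the tag-only sample.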

[2] = target: T2, ELK3 (Homo sapiens, UniProt P41970 1-407)
T2 sequence: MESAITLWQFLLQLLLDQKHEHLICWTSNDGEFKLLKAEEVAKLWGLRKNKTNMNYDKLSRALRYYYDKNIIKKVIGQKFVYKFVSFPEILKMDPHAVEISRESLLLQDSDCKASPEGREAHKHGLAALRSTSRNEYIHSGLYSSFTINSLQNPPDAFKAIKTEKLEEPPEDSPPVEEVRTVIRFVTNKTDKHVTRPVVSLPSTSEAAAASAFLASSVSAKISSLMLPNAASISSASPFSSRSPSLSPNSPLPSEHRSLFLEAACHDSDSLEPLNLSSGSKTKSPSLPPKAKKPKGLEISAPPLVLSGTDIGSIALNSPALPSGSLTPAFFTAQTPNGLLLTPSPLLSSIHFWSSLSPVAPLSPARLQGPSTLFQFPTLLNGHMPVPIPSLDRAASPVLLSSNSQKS
How it was run: as §1

[3] = target: T3, FEV (Homo sapiens, UniProt Q99581 1-238)
T3 sequence: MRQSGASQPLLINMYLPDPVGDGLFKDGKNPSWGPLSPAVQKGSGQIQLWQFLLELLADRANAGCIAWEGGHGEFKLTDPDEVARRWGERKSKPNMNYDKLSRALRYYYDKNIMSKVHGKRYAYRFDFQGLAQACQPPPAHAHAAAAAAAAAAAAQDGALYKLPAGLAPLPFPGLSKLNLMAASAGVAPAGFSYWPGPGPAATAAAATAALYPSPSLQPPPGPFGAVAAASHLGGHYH
How it was run: as §1

[4] = target: T4, SPIC (Homo sapiens, UniProt Q8N5J4 1-248)
T4 sequence: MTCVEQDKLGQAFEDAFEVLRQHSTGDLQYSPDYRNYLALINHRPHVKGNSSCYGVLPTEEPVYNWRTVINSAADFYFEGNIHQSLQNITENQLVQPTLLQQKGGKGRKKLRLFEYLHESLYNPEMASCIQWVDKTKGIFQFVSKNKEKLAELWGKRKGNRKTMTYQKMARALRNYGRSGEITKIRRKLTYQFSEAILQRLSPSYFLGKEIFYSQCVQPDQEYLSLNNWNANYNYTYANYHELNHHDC
How it was run: as §1

[5] = target: ELF4 (Homo sapiens, UniProt Q99607 1-663)
ELF4, sequence (Q99607 whole entry): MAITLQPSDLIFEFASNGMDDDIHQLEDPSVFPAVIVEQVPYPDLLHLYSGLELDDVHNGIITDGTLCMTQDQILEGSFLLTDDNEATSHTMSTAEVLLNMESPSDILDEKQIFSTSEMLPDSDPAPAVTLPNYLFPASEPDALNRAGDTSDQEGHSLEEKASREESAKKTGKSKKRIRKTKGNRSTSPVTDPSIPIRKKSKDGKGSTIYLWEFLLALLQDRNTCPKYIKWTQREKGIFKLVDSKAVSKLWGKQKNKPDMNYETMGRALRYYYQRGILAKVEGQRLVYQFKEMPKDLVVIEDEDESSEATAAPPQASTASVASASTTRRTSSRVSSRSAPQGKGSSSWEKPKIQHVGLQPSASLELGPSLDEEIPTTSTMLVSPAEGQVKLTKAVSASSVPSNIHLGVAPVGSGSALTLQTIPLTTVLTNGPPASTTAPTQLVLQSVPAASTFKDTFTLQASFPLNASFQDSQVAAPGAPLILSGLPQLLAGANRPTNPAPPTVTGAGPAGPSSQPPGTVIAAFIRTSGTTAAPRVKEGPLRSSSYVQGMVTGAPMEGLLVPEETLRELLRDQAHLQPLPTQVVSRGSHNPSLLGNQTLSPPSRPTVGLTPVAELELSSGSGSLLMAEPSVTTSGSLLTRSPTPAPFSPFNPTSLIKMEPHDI
How it was run: as §1

[6] = target: T5, ELK4 (Homo sapiens, UniProt P28324-2 1-405)
T5 sequence: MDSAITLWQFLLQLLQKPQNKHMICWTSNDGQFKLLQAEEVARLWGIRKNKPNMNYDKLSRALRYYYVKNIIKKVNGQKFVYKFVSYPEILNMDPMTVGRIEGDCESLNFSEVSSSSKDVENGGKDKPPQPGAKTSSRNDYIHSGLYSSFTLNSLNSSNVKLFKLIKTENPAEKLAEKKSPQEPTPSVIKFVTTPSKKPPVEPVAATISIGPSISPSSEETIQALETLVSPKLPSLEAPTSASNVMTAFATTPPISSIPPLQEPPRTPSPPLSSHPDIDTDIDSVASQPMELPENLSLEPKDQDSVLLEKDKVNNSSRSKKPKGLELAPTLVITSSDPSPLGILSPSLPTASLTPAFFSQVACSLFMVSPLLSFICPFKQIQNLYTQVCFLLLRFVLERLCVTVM
How it was run: as §1

[7] = target: ETV6 (Homo sapiens, UniProt P41212 1-452)
ETV6, sequence (P41212 whole entry): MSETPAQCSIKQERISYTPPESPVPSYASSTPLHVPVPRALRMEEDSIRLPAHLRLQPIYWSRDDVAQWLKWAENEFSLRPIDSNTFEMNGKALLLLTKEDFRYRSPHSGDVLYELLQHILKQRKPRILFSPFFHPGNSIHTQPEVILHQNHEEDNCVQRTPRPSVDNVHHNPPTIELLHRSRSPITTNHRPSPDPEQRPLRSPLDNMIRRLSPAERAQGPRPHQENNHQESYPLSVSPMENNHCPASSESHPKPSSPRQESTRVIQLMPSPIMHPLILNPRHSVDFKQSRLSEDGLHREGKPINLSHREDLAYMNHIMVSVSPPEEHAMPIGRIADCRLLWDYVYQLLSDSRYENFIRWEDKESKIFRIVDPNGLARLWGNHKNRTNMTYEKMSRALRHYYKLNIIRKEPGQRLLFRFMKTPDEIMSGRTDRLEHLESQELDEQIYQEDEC
How it was run: as §1

[8] = target: T6, ERG (Homo sapiens, UniProt P11308 1-479)
T6 sequence: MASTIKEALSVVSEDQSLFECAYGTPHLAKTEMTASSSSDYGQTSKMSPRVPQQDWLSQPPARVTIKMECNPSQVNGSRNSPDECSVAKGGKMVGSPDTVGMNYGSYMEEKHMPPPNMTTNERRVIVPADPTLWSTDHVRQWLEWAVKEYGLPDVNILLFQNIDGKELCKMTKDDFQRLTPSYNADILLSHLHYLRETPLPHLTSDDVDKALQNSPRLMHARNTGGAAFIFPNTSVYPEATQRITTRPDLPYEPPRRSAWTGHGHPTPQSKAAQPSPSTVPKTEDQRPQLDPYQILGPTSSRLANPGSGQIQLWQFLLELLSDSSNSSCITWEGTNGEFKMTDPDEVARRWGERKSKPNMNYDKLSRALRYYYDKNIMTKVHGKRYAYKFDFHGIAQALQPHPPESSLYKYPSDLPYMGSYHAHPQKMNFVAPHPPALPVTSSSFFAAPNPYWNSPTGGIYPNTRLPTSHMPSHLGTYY
How it was run: as §1

[9] = target: T7, EHF (Homo sapiens, UniProt Q9NZC4 1-300)
T7 sequence: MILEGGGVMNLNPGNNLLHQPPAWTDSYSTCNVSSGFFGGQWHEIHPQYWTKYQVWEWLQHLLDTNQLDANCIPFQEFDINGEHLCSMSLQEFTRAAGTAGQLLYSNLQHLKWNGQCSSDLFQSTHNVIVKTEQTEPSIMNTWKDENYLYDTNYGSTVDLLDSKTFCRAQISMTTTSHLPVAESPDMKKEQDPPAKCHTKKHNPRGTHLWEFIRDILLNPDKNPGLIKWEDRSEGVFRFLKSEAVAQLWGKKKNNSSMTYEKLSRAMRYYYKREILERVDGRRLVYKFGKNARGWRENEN
How it was run: as §1

[10] = target: SPIB (Homo sapiens, UniProt Q01892 1-262)
SPIB, sequence (Q01892 whole entry): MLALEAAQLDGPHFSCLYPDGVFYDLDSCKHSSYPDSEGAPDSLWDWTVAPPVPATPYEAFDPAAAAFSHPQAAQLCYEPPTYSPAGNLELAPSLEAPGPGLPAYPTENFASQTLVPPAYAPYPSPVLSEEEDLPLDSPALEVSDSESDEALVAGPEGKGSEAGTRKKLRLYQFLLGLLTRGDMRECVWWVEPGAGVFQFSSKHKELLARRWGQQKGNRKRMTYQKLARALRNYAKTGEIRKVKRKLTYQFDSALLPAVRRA
How it was run: as §1

[11] = target: T8, ERF (Homo sapiens, UniProt P50548 1-548)
T8 sequence: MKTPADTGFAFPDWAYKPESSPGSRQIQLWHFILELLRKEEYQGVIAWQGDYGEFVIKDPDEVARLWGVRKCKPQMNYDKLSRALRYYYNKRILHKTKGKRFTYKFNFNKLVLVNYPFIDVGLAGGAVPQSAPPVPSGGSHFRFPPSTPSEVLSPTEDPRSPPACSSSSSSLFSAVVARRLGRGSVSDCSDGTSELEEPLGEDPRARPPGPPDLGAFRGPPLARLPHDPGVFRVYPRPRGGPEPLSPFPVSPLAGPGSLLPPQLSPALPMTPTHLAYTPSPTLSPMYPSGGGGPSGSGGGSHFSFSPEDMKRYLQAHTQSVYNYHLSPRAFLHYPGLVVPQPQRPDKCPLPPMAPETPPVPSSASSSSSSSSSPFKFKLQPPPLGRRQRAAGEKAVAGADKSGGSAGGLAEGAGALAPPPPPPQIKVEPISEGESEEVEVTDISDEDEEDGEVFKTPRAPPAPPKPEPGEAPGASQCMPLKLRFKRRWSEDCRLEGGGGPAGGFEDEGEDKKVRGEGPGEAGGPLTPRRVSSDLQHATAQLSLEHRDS
How it was run: as §1

[12] = target: T9, ETV3L (Homo sapiens, UniProt Q6ZN32 1-361)
T9 sequence: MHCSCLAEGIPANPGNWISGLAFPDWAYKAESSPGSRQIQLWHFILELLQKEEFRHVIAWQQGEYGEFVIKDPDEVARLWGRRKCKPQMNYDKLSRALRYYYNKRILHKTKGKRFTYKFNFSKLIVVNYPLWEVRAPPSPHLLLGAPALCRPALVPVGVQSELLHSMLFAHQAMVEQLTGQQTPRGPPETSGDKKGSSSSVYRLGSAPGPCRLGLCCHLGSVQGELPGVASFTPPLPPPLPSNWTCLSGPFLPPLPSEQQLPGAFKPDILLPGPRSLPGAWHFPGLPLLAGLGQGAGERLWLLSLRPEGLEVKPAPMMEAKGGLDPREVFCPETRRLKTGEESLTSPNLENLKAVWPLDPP
How it was run: as §1

[13] = target: T10, ETS2 (Homo sapiens, UniProt P15036 1-469)
T10 sequence: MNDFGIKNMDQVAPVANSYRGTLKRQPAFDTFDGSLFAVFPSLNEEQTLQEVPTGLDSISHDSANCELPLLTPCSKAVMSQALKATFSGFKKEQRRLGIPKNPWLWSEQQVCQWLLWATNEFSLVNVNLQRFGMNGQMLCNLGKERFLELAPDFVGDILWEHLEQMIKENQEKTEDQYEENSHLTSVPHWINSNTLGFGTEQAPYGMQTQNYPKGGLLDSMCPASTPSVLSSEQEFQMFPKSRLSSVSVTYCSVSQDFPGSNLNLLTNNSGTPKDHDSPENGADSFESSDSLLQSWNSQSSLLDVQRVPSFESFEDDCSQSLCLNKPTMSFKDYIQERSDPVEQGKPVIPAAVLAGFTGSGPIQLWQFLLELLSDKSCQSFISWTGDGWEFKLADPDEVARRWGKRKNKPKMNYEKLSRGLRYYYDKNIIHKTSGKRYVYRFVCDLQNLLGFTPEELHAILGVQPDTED
How it was run: as §1

[14] = target: T11, ETV7 (Homo sapiens, UniProt Q9Y603 1-341)
T11 sequence: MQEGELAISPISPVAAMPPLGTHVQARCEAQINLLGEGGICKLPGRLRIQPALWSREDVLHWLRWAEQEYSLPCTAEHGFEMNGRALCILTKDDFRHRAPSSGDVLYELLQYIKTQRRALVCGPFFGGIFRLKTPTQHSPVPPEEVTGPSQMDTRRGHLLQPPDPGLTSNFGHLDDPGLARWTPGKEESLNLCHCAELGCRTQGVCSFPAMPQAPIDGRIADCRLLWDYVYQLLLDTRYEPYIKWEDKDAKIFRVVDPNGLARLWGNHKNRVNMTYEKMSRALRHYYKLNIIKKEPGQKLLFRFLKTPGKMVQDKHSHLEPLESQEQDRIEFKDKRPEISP
How it was run: as §1

[15] = target: T12, ETV3 (Homo sapiens, UniProt P41162-2 1-143)
T12 sequence: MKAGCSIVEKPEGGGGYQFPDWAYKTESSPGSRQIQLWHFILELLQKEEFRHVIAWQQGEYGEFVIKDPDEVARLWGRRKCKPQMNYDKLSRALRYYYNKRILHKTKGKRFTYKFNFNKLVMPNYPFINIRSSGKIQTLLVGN
How it was run: as §1

Row | Sequence | binding signal [1] | binding signal [2] | binding signal [3] | binding signal [4] | binding signal [5] | binding signal [6] | binding signal [7] | binding signal [8] | binding signal [9] | binding signal [10] | binding signal [11] | binding signal [12] | binding signal [13] | binding signal [14] | binding signal [15]
1 | GCGCCG | 1.03 fold enrichment (6-mer frequency, TF over GST control) | 1.02 fold enrichment (6-mer frequency, TF over GST control) | 1.05 fold enrichment (6-mer frequency, TF over GST control) | 1.1 fold enrichment (6-mer frequency, TF over GST control) | 1.03 fold enrichment (6-mer frequency, TF over GST control) | 1.03 fold enrichment (6-mer frequency, TF over GST control) | 1.05 fold enrichment (6-mer frequency, TF over GST control) | – | – | – | – | – | – | – | –
2 | CATATG | 1.09 fold enrichment (6-mer frequency, TF over GST control) | 1.04 fold enrichment (6-mer frequency, TF over GST control) | – | 1.01 fold enrichment (6-mer frequency, TF over GST control) | 1.04 fold enrichment (6-mer frequency, TF over GST control) | 1.11 fold enrichment (6-mer frequency, TF over GST control) | 1.03 fold enrichment (6-mer frequency, TF over GST control) | 1.07 fold enrichment (6-mer frequency, TF over GST control) | 1.01 fold enrichment (6-mer frequency, TF over GST control) | 1.04 fold enrichment (6-mer frequency, TF over GST control) | 1.06 fold enrichment (6-mer frequency, TF over GST control) | 1.06 fold enrichment (6-mer frequency, TF over GST control) | 1.04 fold enrichment (6-mer frequency, TF over GST control) | 1.14 fold enrichment (6-mer frequency, TF over GST control) | 1.02 fold enrichment (6-mer frequency, TF over GST control)
